Wnt act = activates Wnt/beta-catenin signaling in a reporter cell assay | activator, plate reader | activation, % at 9.35 µM | 1.2% of 300,000 active | AID 743398; in the data active means activation above about 30%, passing the limit was not always enough; inconclusive means no clear call, values can overlap the other calls;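 further: 0% = neutral control wells and 100% = positive control wells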
esBAF inh = inhibitors of esBAF chromatin remodeling in mouse ES cells; Bmi1-luciferase knock-in reporter, 24 h; 100% = twice the neutral-well signal; reporter increase, % at 12.5 µM; 2% of 350,000 active; in the data active means activation above about 40%; inconclusive means no clear call, values can overlap the other calls;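 further: 0% = median of the plate's neutral control wells and 100% = double that signal; a rise in the Bmi1 reporter signal indicates esBAF inhibition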
Statin myotox sup = protects C2C12 myotubes from simvastatin toxicity; rescue of ATP level, % at 7.49 µM; AID 602340; 0.78% of 330,000 active; ATP luminescence, 48 h; scaled: DMSO 0, geranylgeraniol control 100;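 active means mean ATP rescue above about 67%, or every replicate alone reaching that limit, limit read from the data, passing the limit was not always enough; inconclusive means no clear call, values can overlap the other calls; inactive means mean under the limit and some replicate under it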;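 further: myotubes were challenged with 10 µM simvastatin during compound exposure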
MITF act = MITF TRPM1 promoter activation in melanoma cells; SK-MEL-5 TRPM1-promoter luciferase, 24 h; % of positive control, neutral wells = 0; activation, % at 12.5 µM; 0.75% of 300,000 active;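 active means mean activation of at least 80% with every replicate also reaching 80%; inconclusive means mean reaches 80% but some replicate falls short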;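 further: 0% = neutral control wells and 100% = parthenolide positive control wells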
Numbers without * were called inactive; ? = inconclusive; · = not tested or not shown. An excerpt weighted towards active compounds, which were near 3% of everything screened.

SMILES | Wnt act | esBAF inh | Statin myotox sup | MITF act
c1ccc(-c2cc3cc4c(cc3cn2)OCO4)cc1 | 63* | 30 | 5 | 27
CCOC(=O)C1CCN(C(=O)CN2C(=O)NC3(CCCCC3)C2=O)CC1 | 43* | 1 | 9 | 3
Cc1noc(C)c1S(=O)(=O)Nc1ccc2c(c1)C(=O)N([C@@H](C)CO)C[C@H](C)[C@H](CN(C)C(=O)NC(C)C)OCCCC[C@H](C)O2 | · | -6 | · | ·
C[C@@H]1CN([C@H](C)CO)C(=O)c2cc(NC(=O)C3CC3)ccc2O[C@H]1CN(C)CC1CCCCC1 | · | -8 | -32 | ·
O=C(NC1CCCC1)C(c1ccco1)N(C(=O)c1ccco1)c1ccccc1 (centres undefined) | 0 | 3 | -34 | -4
CCCNC(=O)N1C[C@H]2[C@@H](c3ccccc31)[C@@H](CO)N2C(=O)CN1CCOCC1 | · | -5 | -10 | ·
Cn1cc(-c2coc3c(C(=O)NCc4ccco4)cccc23)cn1 | · | 72* | 2 | ·
O=C(CN(C(=O)c1cc2c(s1)CCC2)C1CCCC1)NCc1cccs1 | 50* | -1 | 30 | -5
O=C(NC(=S)Nc1ccccc1)c1ccc(-c2ccccc2)cc1 | 19 | 62* | -10 | 47
COc1ccc(OCCOC(=O)c2cccs2)cc1 | 1 | 50* | 8 | ·
CC(=O)c1ccc(OCc2cc(C(=O)N(C)C3CCOC3)no2)cc1 (centres undefined) | 25 | 61* | 9 | 70
CCCNC(=O)N1C[C@@H](O)COC[C@H]2O[C@H](CC(=O)NCc3ccc(Cl)c(Cl)c3)CC[C@@H]21 | · | -1 | -20 | ·
O=C(/C=C/c1ccccc1Cl)Nc1ccccc1 | 45* | · | · | ·
O=C(NCCS(=O)(=O)NCc1ccccc1Cl)c1ccc2c(c1)OCO2 | 3 | 7 | 5 | 2
O=C(O)COn1c(-c2ccccc2)nc2ccc([N+](=O)[O-])cc21 | 12 | 49* | 105* | 59
CCc1nc(C)cn1S(=O)(=O)c1ccc(Br)cc1 | 51* | -3 | 5 | -5
CC(C)C[C@@H](CSc1ccccc1)N1CCN(CC(C)C)CCC1=O | 43* | 50* | -12 | 103*
C(=NN1CCCCCC1)c1ccccc1 | 9 | · | 1 | 21
CCc1ccc(CN2CCN(C(=O)c3ccco3)CC2)cc1 | 0 | 5 | -1 | -2
CC1Cc2ccccc2N1C(=O)CSc1ncc(-c2ccc(F)cc2)n1C (centres undefined) | 59* | 12 | 2 | 42
Cc1ccc(CNC(=O)C2CCC(=O)N(CCc3ccc(Cl)cc3)C2)s1 (centres undefined) | -4 | -3 | -1 | 20
O=c1[nH]c(N2CCOCC2)nc2c1CCCC2 | · | 0 | 117* | -4
O=C(CC1CCCC1)Nc1nc2ccccc2[nH]1 | 40* | 62* | 2 | ·
CCn1cnc2cc(NCc3nc4ccccc4n3C)ccc21 | 0 | 17 | -1 | 28
C[C@H]1CN([C@@H](C)CO)C(=O)Cc2cc(NC(=O)Nc3ccc(F)cc3)ccc2O[C@H]1CN(C)CC1CC1 | · | -4 | -26 | ·
SMILES | Wnt act | esBAF inh | Statin myotox sup | MITF act
N#Cc1ccccc1N/C=C/C(=O)c1ccc(Cl)cc1 | 48* | -8 | -22 | ·
CCOC(=O)c1ccc(Nc2ccc(C(C)=O)cc2)cc1 | 13 | 76* | 0 | ·
CO[C@@H]1CN(C)C(=O)c2cc(NC(=O)C3CC3)ccc2OC[C@@H](C)N(CC2CCOCC2)C[C@@H]1C | · | -1 | 1 | ·
CCCCn1nc2cc(C(=O)NCc3ccc(C(F)(F)F)cc3C(F)(F)F)ccc2c1OCC | -3 | 6 | 83* | 8
Cc1cccc(OCC(=O)Nc2cc(C)on2)c1 | · | -4 | 122* | 32
CCCc1nc2ccc(NC(=O)c3cccs3)cc2c(=O)n1Cc1ccccc1Cl | -2 | · | · | 6
C[C@H]1CCCCO[C@H](CN(C)S(C)(=O)=O)[C@@H](C)CN([C@@H](C)CO)C(=O)c2cc(NS(=O)(=O)c3cn(C)cn3)ccc2O1 | · | 2 | · | ·
Cc1ccc(-c2nc(C#N)c(NCCc3ccccn3)o2)cc1 | · | 52* | 9 | 67
O=C(NNC1=C(C(=O)C(F)(F)F)CCC1)c1ccccc1O | · | 7 | 19 | 3
O=C(Nc1cccc2cccnc12)c1cccc([N+](=O)[O-])c1 | 0 | 29 | 20 | ·
COCCNC(=O)C[C@H]1C[C@@H]2c3cc(NS(=O)(=O)c4ccc(F)cc4)ccc3O[C@@H]2[C@H](CO)O1 | · | -4 | -4 | ·
CCOC(=O)N1CCN(C(=O)CNCc2cccs2)CC1 | 0 | -3 | 93* | 7
O=C(Nc1ccc(Br)cn1)c1cccc(C(=O)Nc2ccc(Br)cn2)c1 | -1 | -8 | -5 | -17
COc1ccc(NC(=O)/C(=C\c2ccc3c(c2)OCO3)NC(C)=O)cc1 | 47* | · | · | -1
O=C(O)c1ccc(-c2ccccc2Cl)o1 | · | -3 | 0 | 8
COC(=O)c1ccc(C(=O)Nc2ccc(F)cc2)cc1 | 28 | 67* | 7 | 79
NC(=O)Cc1c[nH]c2cccc(O)c12 | 36* | -2 | 7 | ·
CCc1cc2c(=O)[nH]c(-c3ccccn3)nc2s1 | 34* | · | · | -27
COC(=O)c1c(-c2ccc(S(C)(=O)=O)cc2)sc2cc(OC)ccc12 | ? | 45* | -11 | 58
CCC(=O)N(C)C[C@H]1Oc2cc(C3=CCCCC3)ccc2S(=O)(=O)N([C@@H](C)CO)C[C@@H]1C | · | · | -26 | ·
Cc1occc1C(=O)N/N=C/c1cccc2ccccc12 | 18 | 69* | 12 | 97*
Cc1c(Cl)cccc1N1C(=O)CC(N(O)c2ccccc2)C1=O (centres undefined) | · | 60* | 12 | ·
O=C(O)CCCC(=O)Nc1ccccc1Br | -1 | -9 | 71* | ·
Cc1cc(C(=O)Nc2cc(C(C)(C)C)on2)c(C)o1 | 42* | 63* | -8 | 89*
C[C@H](CO)N1C[C@H](C)[C@H](CN(C)CC2CCCCC2)Oc2ccc(NC(=O)CCN3CCOCC3)cc2C1=O | · | -1 | 27 | ·
COc1ccc(NC(=O)Nc2ccc3c(c2)C(=O)N([C@@H](C)CO)C[C@@H](C)[C@H](CN(C)S(=O)(=O)c2ccc(OC)cc2)O3)cc1 | · | -4 | -24 | ·
COC(=O)Nc1nnc(/C=C/c2ccc(OC)cc2)s1 | 9 | · | · | 47
C[C@@H]1CN([C@H](C)CO)C(=O)c2cc(NS(=O)(=O)c3cn(C)cn3)ccc2O[C@@H]1CN(C)C(=O)Nc1ccc2c(c1)OCO2 | · | 7 | -37 | ·
COc1ccc(Nc2nc3ccccc3s2)cc1 | · | · | · | 66

Screens (PubChem BioAssay)
